Measured values as given in ChEMBL document CHEMBL3988442, “University of Dundee, Small-Polar-MMV Screening Library” (2021).
In all, about 69,000 compounds went through this assay and about 950 (1.4%) showed an effect of 50% or more. What follows is part of a selection rich in strong results, with near analogues and random picks from the rest.

These compounds were tested on Mycobacterium tuberculosis (assay: Cornell M. t heat shock assay; also: in the data most compounds retested in dose-response had high values).
Assay type: functional, organism-based
Set-up: dose or concentration left out as unconfirmed
With `O=C(O)C(F)(F)F.O=C(O)C(F)(F)F.c1ccc(N2CCC3(COCCN(c4ncccn4)C3)C2)nc1` (configuration not stated) the “Percent Effect” value was 3.163%. With `CNC(=O)CC1CCN(Cc2nc(-c3ccc(SC)cc3)oc2C)CC1` the “Percent Effect” value was 1.977%. In the case of `Cc1cccc(C(=O)N2CCN(c3ccccc3F)CC2)n1`, the “Percent Effect” value is reported as -5.532%. `CC(C)(C)c1cc(CN2C[C@H]3CC[C@@H]2CN(Cc2ccccn2)C3)n[nH]1` was tested, and the “Percent Effect” value was 99.23%. `COc1cc(C#N)ccc1OC12CCCN(CC1)C2` (configuration not stated) was tested, and the “Percent Effect” value was -7.079%. For `Cc1ccccc1CN1CCCC1c1cccc(Nc2nccs2)n1` (configuration not stated), the “Percent Effect” value was 106.1%. In the case of `Cc1ncc(CN(Cc2ccccn2)Cc2ccccc2Cl)n1C.O=C(O)CC(O)(CC(=O)O)C(=O)O`, the “Percent Effect” value is reported as 34.76%. `Cc1ccc(OCC(=O)N2CCCC(n3nc(C)nc3C)C2)cc1` (configuration not stated) was tested, and the “Percent Effect” value was -13.19%. With `CCOc1ncccc1NC(=O)c1cc(C)sc1C` the “Percent Effect” value was 19.66%. In the case of `CNC(=O)c1ccc(Cn2ccnc2S(C)(=O)=O)cc1`, the “Percent Effect” value is reported as 3.305%. For `Cl.Cn1cc(CN2CCN(CC3(c4ccccc4)CC3)CC2)cn1`, the “Percent Effect” value was -7.6%. With `O=C1CCNC(=O)N1CC(=O)N1CCC1c1ccc(F)cc1` (configuration not stated) the “Percent Effect” value was 51.34%. In the case of `Cl.c1cc(CNCc2ccc(Cn3cncn3)cc2)c2c(c1)OCCO2`, the “Percent Effect” value is reported as -1.246%. `CC(C)N(C)Cc1cncc2c1CCN(CC1CC1)C2.Cl.Cl.Cl` was tested, and the “Percent Effect” value was 9.593%. `Cc1ccc(N2CC[C@H]3C[C@@H](C(=O)N4CCOCC4)O[C@H]3C2)nn1.O=C(O)C(F)(F)F` was tested, and the “Percent Effect” value was 9.789%. With `Cc1[nH]c2ccc(Cl)cc2c1CCNc1ncnc2c1CCNC2` the “Percent Effect” value was 96.99%. `Cc1ccc(CN(CCCn2ccnc2)Cc2cnn(C)c2)s1.O=C(O)CC(O)(CC(=O)O)C(=O)O` was tested, and the “Percent Effect” value was -39.87%. In the case of `COCC(=O)N1CCN(CCn2cccn2)c2nc(C)ccc2C1.O=C(O)C(F)(F)F`, the “Percent Effect” value is reported as -7.36%. For `Cc1nc(C)n(CC2CCCN2Cc2nc3ccccc3n2C)n1` (configuration not stated), the “Percent Effect” value was -5.876%. For `COC(=O)N1CCN(Cc2ccccc2Cl)CC1`, the “Percent Effect” value was -12.81%. With `Cn1ccc(C(=O)N2CCOC3(COCCN(CC4CC4)C3)C2)n1.O=C(O)C(F)(F)F` (configuration not stated) the “Percent Effect” value was 32.82%. `Cc1nc2c(Nc3ccc(C#N)cc3)nc(N)nc2n1C` was tested, and the “Percent Effect” value was 5.734%. For `Cc1cccc(CNC(Cc2ccsc2)c2nccs2)n1` (configuration not stated), the “Percent Effect” value was 101.9%. `Cc1ccc(C(CCNCCCN(C)C)C2CCOC(C)(C)C2)cc1.O=C(O)C(=O)O` (configuration not stated) was tested, and the “Percent Effect” value was -7.6%. In the case of `Cc1ccc(CNCc2c[nH]nc2C(C)(C)C)c(OC2CCOC2)c1` (configuration not stated), the “Percent Effect” value is reported as 18.1%. With `CCC(C)NS(=O)(=O)Cc1cccc(NC(=O)C2=CCCC2)c1` (configuration not stated) the “Percent Effect” value was 26.24%. For `CC(C)CS(=O)(=O)N1C[C@H]2C[C@H](C(=O)N(C)C)[C@@H](C1)O2`, the “Percent Effect” value was 1.328%. With `Cc1ccccc1CN1CCCC1c1cncc(Nc2nncs2)n1` (configuration not stated) the “Percent Effect” value was 103.1%. For `CN1CC(=O)c2sc(NCCc3ccccc3)nc2C1`, the “Percent Effect” value was -13.74%. For `C[S+]([O-])c1nncn1CC(=O)c1ccc(OC(F)F)cc1` (configuration not stated), the “Percent Effect” value was 27.46%. For `Cc1c(C(=O)NC2=NCCS2)cnn1-c1ccc(Br)cc1`, the “Percent Effect” value was 23.54%. `COCC(=O)N1CCn2c(COc3cccnc3)cnc2C1C.O=C(O)C(F)(F)F` (configuration not stated) was tested, and the “Percent Effect” value was 5.093%. `O=C(O)C(F)(F)F.O=C(O)C(F)(F)F.O=C(c1ccnnc1)N1CCN2C[C@H](OCc3cccnc3)C[C@H]2C1` was tested, and the “Percent Effect” value was -1.051%. In the case of `CCS(=O)(=O)N1CCOC2(CCCN(Cc3ccccn3)C2)C1.O=C(O)C(F)(F)F` (configuration not stated), the “Percent Effect” value is reported as 2.925%. For `COc1nn(C)c2c1CCCN(C(=O)c1cccc(C)n1)C2.O=C(O)C(F)(F)F`, the “Percent Effect” value was 26.28%. `CC(C)c1ncc2c(n1)CN(Cc1noc(-c3ccccc3)n1)CC2` was tested, and the “Percent Effect” value was 59.47%. In the case of `Fc1ccc(CN2CCCC3(CCN(Cc4ncc[nH]4)C3)C2)cc1F` (configuration not stated), the “Percent Effect” value is reported as 0.7553%. In the case of `COc1cc(COCC2CCN(Cc3ccccn3)CC2)cc(OC)c1.O=C(O)C(=O)O`, the “Percent Effect” value is reported as -10.83%. For `c1ccc2nc(N3CCOC(Cn4cncn4)C3)cnc2c1` (configuration not stated), the “Percent Effect” value was -13.9%. In the case of `Cc1c(C2N3C[C@]4(C(C)C)CN2C[C@](C(C)C)(C3)C4=O)[nH]c(=O)[nH]c1=O` (some centres not stated), the “Percent Effect” value is reported as 1.038%. With `CN(C)C(=O)[C@@H]1CC[C@@H]2[C@@H](CCN2Cc2nccs2)O1.O=C(O)C(F)(F)F` the “Percent Effect” value was 11.33%. For `CCCNC(=O)NC(=O)CNC(C)(C)c1ccc2c(c1)OCO2`, the “Percent Effect” value was -10.73%. `COc1cc(C(=O)Nc2nc(C)no2)ccc1C` was tested, and the “Percent Effect” value was 106.9%. `Cc1ccc(N2CCC3(CCN(C(=O)c4ccsc4)C3)CC2)nn1.O=C(O)C(F)(F)F` was tested, and the “Percent Effect” value was -20.48%. `CCc1nc(CN2CCCC(N(C)CCc3cccs3)C2)no1` (configuration not stated) was tested, and the “Percent Effect” value was 22.05%. In the case of `NCC1CN(c2nc(-c3ccccc3)nc3c2CCNCC3)CCO1` (configuration not stated), the “Percent Effect” value is reported as 43.48%. In the case of `CN(C)Cc1cc(C2CCCCN2S(=O)(=O)Cc2ccccc2)nn1C.Cl` (configuration not stated), the “Percent Effect” value is reported as -25.85%. In the case of `Cl.O=C(c1ccccc1)N1CCC2(CC1)CNc1c(F)cccc12`, the “Percent Effect” value is reported as 9.544%. For `Cn1cc(C(NCc2ccc(F)cc2)c2cccc(F)c2)cn1` (configuration not stated), the “Percent Effect” value was -7.107%. For `CCCNC(=O)Cn1c(-n2nc(C)cc2C)nc(CCC)cc1=O`, the “Percent Effect” value was 96.63%. In the case of `CCCc1cc(NCCN2CCNC2=O)n2nccc2n1`, the “Percent Effect” value is reported as -6.778%. `Cl.NC(=O)COc1ccc(CNCc2cc(F)cc(F)c2)cc1` was tested, and the “Percent Effect” value was -21.98%. `Cc1cnn(C2CN(Cc3noc(C)n3)C2)c1` was tested, and the “Percent Effect” value was 1.101%. For `CNc1cncc(C2CCCN2S(=O)(=O)c2ccccc2)n1` (configuration not stated), the “Percent Effect” value was -16.46%. In the case of `COc1ccc(CN2C[C@@H]3OCCN(CC4CCCO4)[C@@H]3C2)cc1.O=C(O)C(F)(F)F.O=C(O)C(F)(F)F` (some centres not stated), the “Percent Effect” value is reported as 2.354%. `CCn1ccnc1CN1CCCC1Cn1cc(C)cn1` (configuration not stated) was tested, and the “Percent Effect” value was 89.45%. For `Cc1nc(CN2CCC3(CCCN(Cc4cccnc4)C3)C2=O)cs1.O=C(O)C(F)(F)F.O=C(O)C(F)(F)F.O=C(O)C(F)(F)F` (configuration not stated), the “Percent Effect” value was -21.24%. For `CN(C)C(C(=O)N1CCC(N2CCSCC2)CC1)c1ccccc1F` (configuration not stated), the “Percent Effect” value was 64.18%. For `Cc1nc(CNC2CCCN(c3cccnn3)C2)no1` (configuration not stated), the “Percent Effect” value was -18.97%. With `Cn1cc(C2CC(=O)NC23CCN(C(=O)Cc2ccccn2)CC3)cn1.O=C(O)C(F)(F)F` (configuration not stated) the “Percent Effect” value was -20.75%. In the case of `COCCN(C/C=C/c1ccccc1)Cc1nccs1`, the “Percent Effect” value is reported as 1.581%. `N#Cc1cccnc1NCc1ccc(S(=O)(=O)NC2CC2)cc1` was tested, and the “Percent Effect” value was 26.85%. For `Cc1cc(C[C@@H]2COC[C@H]2NCc2ccc(C(C)C)cc2)on1.O=C(O)CC(O)(CC(=O)O)C(=O)O`, the “Percent Effect” value was 9.353%. `CC(C)Cc1cc(C(=O)NCC(O)CN2CCCCCC2)on1` (configuration not stated) was tested, and the “Percent Effect” value was -12.74%. In the case of `Cc1nc(Nc2ncc(C)s2)cc(C2CCCN2S(C)(=O)=O)n1` (configuration not stated), the “Percent Effect” value is reported as -9.231%. For `O=C(O)C(F)(F)F.c1ccc(CN2Cc3nccn3CC(Cn3cccn3)C2)nc1` (configuration not stated), the “Percent Effect” value was 11.05%. In the case of `c1ccc2c(c1)CN(c1ncnc3c1CCNC3)CCO2`, the “Percent Effect” value is reported as 22.91%. With `CN(C)S(=O)(=O)N1C[C@H]2C[C@H](C(=O)NCc3ccccc3)[C@@H](C1)O2` the “Percent Effect” value was -32.32%. For `O=C(NCCOc1ccccc1)Nc1cc(C(F)(F)F)c[nH]c1=O`, the “Percent Effect” value was 24.31%. `Cc1ncc(CN2CCCN(Cc3noc(C4CC4)n3)CC2)s1` was tested, and the “Percent Effect” value was 6.148%. For `CCc1[nH]c2c(CNc3cc(C)nc(NC)n3)cc(C)cc2c1C`, the “Percent Effect” value was 100.4%. For `COCc1nnc(C(=O)N(C)Cc2ccc(OC)cc2)o1`, the “Percent Effect” value was 51.18%. With `Cc1ccc(-c2cc(C3CCNCC3)nc(C)n2)cc1.Cl` the “Percent Effect” value was -12.8%. With `COc1ccccc1C(=O)NC(c1ccccn1)[C@H]1CC[C@H](CN)CC1` (some centres not stated) the “Percent Effect” value was 95.79%. For `CC(C)N(C)Cc1cnc2n1CCN(Cc1cccc(F)c1)C2.O=C(O)C(F)(F)F.O=C(O)C(F)(F)F`, the “Percent Effect” value was -5.438%. With `CC(C)Cc1cc(NC(=O)c2ccccc2)n(C)n1` the “Percent Effect” value was 19.61%. With `CN(C)c1ccc(NC(=O)NCC2CCOC2)cn1` (configuration not stated) the “Percent Effect” value was 74.68%. `CCOCCNc1nc(-c2ccncc2)nc2c1CCNCC2` was tested, and the “Percent Effect” value was -10.32%. In the case of `O=C(O)C(F)(F)F.O=C1COC2(CCN(Cc3ccco3)CC2)CN1`, the “Percent Effect” value is reported as -45.46%. With `COc1ccc2nc(C)c(C(=O)NCCN3CCS(=O)(=O)CC3)cc2c1` the “Percent Effect” value was 0.03382%. With `CC(NC(=O)OC(C)(C)C)c1nnc(S(=O)(=O)Cc2ccccc2Cl)o1` (configuration not stated) the “Percent Effect” value was 10.13%. With `CCCc1ccc(OC23CCCN(CC2)C3)c(OC)c1` (configuration not stated) the “Percent Effect” value was 85.22%. With `O=C(NC[C@H]1OC[C@@H]2CCN(Cc3ccco3)C[C@@H]21)c1ccnnc1.O=C(O)C(F)(F)F` the “Percent Effect” value was -10.06%. `CCc1noc(CSc2n[nH]c(-c3ccccn3)n2)n1` was tested, and the “Percent Effect” value was 92.11%. For `O=C1C[C@H]2CC[C@@H](CN1)N2C1CCSCC1`, the “Percent Effect” value was 14.33%. `Cc1cc(F)ccc1-c1ccccc1CC1CNCCNC1=O.Cl` (configuration not stated) was tested, and the “Percent Effect” value was 10.68%. With `CNC(=O)CN1CCOCC12CCN(C(=O)c1ccccc1)CC2.O=C(O)C(F)(F)F` the “Percent Effect” value was -17.78%.
